Consider 51 molecules from ChEMBL document CHEMBL4513216, “Probing the Open Global Health Chemical Diversity Library for Multistage-Active Starting Points for Next-Generation Antimalarials” (ACS Infect Dis, 2020).

Hit rate of the full screen: of about 65,000 compounds, about 2,100 (3.2%) showed an effect of 50% or more. The median lay at about -52%. The sample as a whole holds a higher share of strong results than the screen did.

This assay deals with Plasmodium falciparum. Kind of assay: Screen against P. falciparum Asexual Blood Stage (ABS), at 5uM. The assay is classed as functional, Dd2. The note with it: tested at 5 uM.
For the molecule `Cc1cc(-n2cccn2)ccc1CN1CCOCC(CN(C)C)C1` (stereo unspecified), the INHIBITION was determined as 73%.

As to `O=C1N(Cc2ccccn2)C[C@H]2CN(C3CCC3)CCN12`, the INHIBITION is given as -13.7%.

As to `c1ccc(O[C@@H]2CC[C@H]3[C@H]2OCCN3CC2CCOCC2)nc1`, the INHIBITION is -83.6%.

As for `c1ccc(-c2nnc(CNC3CCCN(c4cccnn4)C3)o2)cc1` (stereo unspecified), the INHIBITION is 75.8%.

For the molecule `CCC(NCc1ccccc1C)c1ccccc1OCC(=O)NC` (stereo unspecified), the INHIBITION came out at 80%.

As to `c1cc(CN2CCO[C@@H]3CNC[C@@H]32)cs1`, the INHIBITION is -38.5%.

Take `O=C(C1CC1)N1CCOC2(CCNCC2)C1`: the INHIBITION is -22.2%.

With `COc1cc(CNCC(O)c2cccc(F)c2)cc2c1OCO2` (stereo unspecified), the INHIBITION is given as 92.4%.

Turning to `Cc1nnc(N2CC[C@@]3(O)CCNC[C@H]3C2)c2ccccc12`, the INHIBITION amounted to -14.9%.

For `CN1[C@@H](C(=O)NCC2CC2)C[C@@H]2CN(c3ncccn3)C[C@@H]21`, the INHIBITION was 13.9%.

Take `Cc1ccc([C@]2(O)CC[C@H]3CN(Cc4cccnc4)C[C@H]32)nc1`: the INHIBITION is given as -61.7%.

As for `O=C(C1CCC1)N1C[C@H]2CNC[C@H]2C1`, the INHIBITION is -30.2%.

For `COCCNC(=O)[C@@]12CCO[C@@H]1CCN(Cc1cc(C)on1)C2`, the INHIBITION is on record as -32%.

`Cc1cccc(CN2CCCC2c2cccc(Nc3nccs3)n2)c1` (stereo unspecified): the INHIBITION was found to be 88.1%.

`CCC1=N[C@@]2(CC[C@@H]3CN(CC)C[C@@H]32)C(=O)N1C`: the INHIBITION is -47.6%.

Regarding `Cn1cc(C2SCC(=O)Nc3c2c(=O)[nH]n3C2CCOCC2)cn1` (stereo unspecified), the INHIBITION is given as -57.4%.

Turning to `NC(=O)CN1CCCN(C(=O)Cc2ccc(F)cc2)CC1`, the INHIBITION is -158%.

As to `CCc1ccc(OCC(=O)N2CCN(CC)CC2)cc1`, the INHIBITION is -123%.

On to `Fc1cnc(N2CCCC3(CCN(Cc4ccoc4)C3)C2)nc1` (stereo unspecified), for which the INHIBITION was 73.7%.

As to `CNc1cc(C)nc(NCc2cc(C)cc3c(C)c(C)[nH]c23)n1`, the INHIBITION is 92%.

As for `COc1cc(CNCCNC(=O)c2ccc(O)cc2)ccc1SC`, the INHIBITION was 26.9%.

On to `CCCN1CCN(C(=O)Cc2cccnc2)[C@H]2CS(=O)(=O)C[C@H]21`, for which the INHIBITION is recorded as -103%.

In the case of `c1ccc(O[C@@H]2CO[C@@]3(CCCN(CC4CCOCC4)C3)C2)nc1`, the INHIBITION came to 3.78%.

Take `CN(C)CCCN(C)C1CCN(c2cccc(-c3cscn3)c2)CC1`: the INHIBITION is on record as 81.2%.

As to `COCCN1CCc2cc(C(=O)NC(C)C)c(NCC(C)C)nc2CC1`, the INHIBITION was 78.9%.

`Nc1ncccc1CN1C[C@H]2CC[C@@H](C1)N(CC1CC1)C2=O`: the INHIBITION was -61.3%.

Take `O=C(c1ccno1)N1CC[C@@H]2CN(C3CCOCC3)CCO[C@@H]2C1`: the INHIBITION is listed as -25%.

Turning to `O[C@@]1(CNCCCOc2cccnc2)CCCN2CCCC[C@@H]21`, the INHIBITION stood at -36.8%.

Take `Cc1nccc([C@H]2C[C@@H]3CCN(Cc4ccco4)C[C@H]3O2)n1`: the INHIBITION is listed as -9.96%.

On to `CS(=O)(=O)c1ccc(-c2cc(O)cc(CCC3CCCCN3)c2)cc1` (stereo unspecified), for which the INHIBITION is given as 70.3%.

Consider `Cc1nc(C2CCN(C)CC2)cc(N2CCOc3ccc(Cl)cc3C2)n1`, for which the INHIBITION was 70.7%.

In the case of `CC(C)C(NC(=O)c1ccco1)C(=O)N1CCC2(CC1)OCCO2` (stereo unspecified), the INHIBITION is listed as -80.1%.

`CC(C)OCCNC1(c2ccc(Cl)cc2)CCOCC1`: the INHIBITION turned out to be 37.7%.

Regarding `Cc1cccc2[nH]c(-c3cn(C4CCNCC4)nn3)nc12`, the INHIBITION came out at 73.5%.

`CC(C)NC(=O)N1CCOC2(CCNCC2)C1`: the INHIBITION turned out to be 16.9%.

As for `c1cncc(-c2ccc3c(c2)CCC32CCNCC2)c1`, the INHIBITION is given as 86.9%.

Consider `Cn1ncc2c1NC(=O)CSC2c1ccccc1Cl` (stereo unspecified), for which the INHIBITION is given as -82.5%.

For the molecule `CC(C)N(C)Cc1cnc2n1CCN(C(=O)NC1CCCC1)C2`, the INHIBITION was 83.4%.

On to `CCCN1CCN(Cc2nccn2CC)C(C)C1` (stereo unspecified), for which the INHIBITION is -101%.

For `CC(C)CN1CCNC(=O)C12CCN(C(=O)c1ccccn1)CC2`, the INHIBITION was -97.5%.

Take `O=c1[nH]ccn1CCCN1CC=C(c2cnn(-c3ccccc3)c2)CC1`: the INHIBITION is recorded as -235%.

Regarding `Clc1ccccc1CNC(Cn1cncn1)c1ccccc1` (stereo unspecified), the INHIBITION is listed as -8.41%.

Regarding `Cc1ccc(C(C)NCc2cn(CCC(N)=O)c3ccccc23)cc1C` (stereo unspecified), the INHIBITION was found to be 82.8%.

As for `CN1[C@@H]2CC[C@H]1CN(C(=O)c1ccc(-c3ccccc3)[nH]1)CC2`, the INHIBITION is listed as 79.7%.

In the case of `COCCn1ccc2c(C(=O)NC3CN4CCC3CC4)cccc21` (stereo unspecified), the INHIBITION turned out to be -19.8%.

For `Fc1cccnc1O[C@H]1CN(Cc2ccoc2)[C@@H]2CCCO[C@H]12`, the INHIBITION is -26.7%.

As for `O=C(NCCc1ccccn1)[C@@]12CCO[C@@H]1CCN(CC1CC1)C2`, the INHIBITION was determined as 30.8%.

As to `Cn1cc(CN2CCCC3(CCN(c4cccnc4)C3=O)C2)cn1` (stereo unspecified), the INHIBITION is listed as -131%.

For the molecule `Cc1nc(CO[C@@H]2CN(Cc3ccccn3)[C@@H]3COC[C@@H]32)cs1`, the INHIBITION is -6.87%.

For `COc1ncccc1CN1C[C@@H]2CN(c3ncccn3)C[C@@H]2C1`, the INHIBITION is 5.48%.

`CN1CCO[C@H]2CN(C(=O)c3ccncc3F)C[C@H]21`: the INHIBITION was -54.5%.
